# Source: PubChem (National Center for Advancing Translational Sciences (NCATS))
# A selection: hits, their analogues and other compounds. The true share with any hit is near 19%.
# TDP1 cell CPT: DT40-hTDP1 cell growth loss with CPT; chicken DT40 Tdp1-/-;hTDP1 cells + 20 nM CPT, ATP luminescence, 48 h; Potency, µM (highest dose often 46.2 µM), inactives show top-dose activity change, negative = growth inhibition, actives largely listed as inhibitors; 420,000 tested, 12% active; AID 686979; also: potency is read from the fitted curve at half-maximal effect; nearly all actives have a fitted effect of over 55% in size
#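 Chicken DT40 Tdp1-/- cells complemented with human TDP1, 400 cells/well, exposed to compounds plus 20 nM camptothecin for at least 48 h at 37 C; viability read as ATP content by CellTiter-Glo luminescence.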
# IL-1B inflam inh: inflammasome signaling inhibition, IL-1 beta readout; THP-1 LPS/ATP IL-1B secretion, AlphaLISA, 16 h; active compounds read low; activity change, % at 57.5 µM; 360,000 tested, 4.7% active; AID 743279; in the data active = activity change below about -50%; inconclusive = mostly about -30% to -49%
#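 Secreted IL-1B measured by AlphaLISA bead assay after 16 h compound exposure of THP-1 cells; compounds (final up to 57.5 uM) added 1 h before LPS (250 ng/mL) and ATP (1.25 mM) stimulation; lower signal means less secretion.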
# ELG1 repair inh: inhibitors of ELG1-dependent DNA repair in HEK293T cells; HEK293T ELG1-luciferase reporter, luminescence, 16 h; DNA damage induced by 5-fluorouridine; Potency, µM (top dose mostly 46.1 µM), for the others: top-dose activity change, negative = inhibition, actives largely listed as inhibitors; 330,000 tested, 2.3% active; AID 504467; also: potency is read from the fitted curve at half-maximal effect; nearly all actives have a fitted effect of over 55% in size
#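 HEK293T cells expressing luciferase-tagged ELG1 (2,000/well) received 5-Fluorouridine plus compound or DMSO for 16 hr at 37 °C. Luciferase was read by ONE-Glo luminescence after 30 min at room temperature.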
# HT1080 IDH1KD tx: kills HT-1080 cells with IDH1 knockdown; Potency, µM (highest dose often 46.1 µM), for inactives: top-dose activity, negative = toxicity, hits mostly cytotoxic; HT-1080 IDH1 knockdown viability, ATP luminescence, 48 h; 360,000 tested, 2% active;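 also: potency is read from the fitted curve at half-maximal effect; 0% = DMSO wells and -100% = cell-free medium wells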
#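 Assay cells: HT-1080 with IDH1 knockdown, 750 per well, RPMI/5% FBS. Exposure: 48 h at 37 °C following 2 h pre-incubation. Read: CellTiter-Glo luminescence; fitted concentration-response, curve class assigned.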
# HT1080NT lethal: kills 2HG-producing HT-1080-NT fibrosarcoma cells | 360,000 tested, 1.6% active | HT-1080-NT fibrosarcoma viability, CellTiter-Glo ATP luminescence, 48 h | Potency, µM (highest dose often 46.1 µM), without a hit: at the highest dose activity, negative = less viability, most hits filed as cytotoxic | AID 686970;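 also: NT is the 2HG producing partner of a matched IDH1 knockdown line; potency is read from the fitted curve at half-maximal effect; 0% = DMSO-treated cells and -100% = media-only wells without cells; nearly all actives have a fitted effect of over 55% in size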
#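 Viability by CellTiter-Glo luminescence after 48 h compound exposure at 37C of HT-1080-NT cells (750/well, RPMI, 5% FBS). % activity scaled between DMSO wells and medium-only wells, then curve-fitted and categorized by curve class.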
# DT40 TDP1 no CPT: qHTS for Inhibitors of human tyrosyl-DNA phosphodiesterase 1 (TDP1): qHTS in cells in absence of CPT. DT40 Tdp1-/- hTDP1 cells, no CPT, ATP luminescence, 48 h. Potency, µM (series often up to 46.2 µM), without a hit: top-dose activity change, negative = growth inhibition, hits mostly inhibitors. 420,000 tested, 15% active. AID 686978, 2013; also: potency is read from the fitted curve at half-maximal effect; nearly all actives have a fitted effect of over 55% in size
#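 Chicken DT40 Tdp1-/- cells complemented with human TDP1, screened without camptothecin (DMSO vehicle only), 400 cells/well. Compounds pin-transferred, cells incubated at 37 °C for at least 48 hr. Growth read as ATP-dependent luminescence (CellTiter-Glo, 30 min at RT).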
# * = called active by the depositor; i = inactive; ? = inconclusive; / = not tested or not shown; [ ] = dose if it differs, or a comment. Unless noted, calls follow the shape of the dose curve; as a rule, active = well fitted curve in the direction sought with a large enough effect; inconclusive = small, poorly fitted or top-dose-only effect, or another doubt; inactive = no such curve, though single readings can be large; an effect the other way counts as inactive or inconclusive. Unless noted, % is scaled to controls: 0 for no effect and ±100 for the full control effect.
SMILES,TDP1 cell CPT,IL-1B inflam inh,ELG1 repair inh,HT1080 IDH1KD tx,HT1080NT lethal,DT40 TDP1 no CPT
CCN(C(=O)c1oc2ccc(S(=O)(=O)N3CCCCCC3)cc2c1C)c1ccccc1,23µM*,/,/,/,/,15µM*
Cc1cc(C)nc(N/N=C/c2cccc(Cl)c2)n1,-20%,24,?,-1%,-1%,-22%
CCCCCCOc1ccc(C2C(=O)N(C3CCCCC3)CC(=O)N2C2CCCCC2)cc1 (stereo not drawn),-4%,/,/,/,/,-2%
COC1=C(Nc2ccc(C)cc2)C(=O)c2ccccc2C1=O,?,-77*,?,-15%,-20%,16µM*
O=C(c1noc2c1CCCC2)N1CCN(C(c2ccccc2)c2ccccc2)CC1,/,/,-2%,/,/,/
COCCNC(=O)NC1(C(F)(F)F)Oc2ccc(Cl)cc2O1 (stereo not drawn),18µM*,0,6%,?,?,13µM*
C[C@@H]1CC=C[C@H]2[C@H]1C(=O)N(Cc1ccccc1)[C@H]2c1cccc([N+](=O)[O-])c1,21µM*,0,-1%,-15%,-12%,23µM*
Cc1cccc(NC(=O)c2ccc(C(=O)Nc3cccc(C)c3C)cc2)c1C,-20%,/,/,/,/,3%
O=Cc1cn(CC(=O)Nc2ccc3c(c2)OCO3)c2ccccc12,?,11,?,0%,-2%,16µM*
CN(C)C(=O)c1ccc(-c2cc(NCc3cccnc3)ncn2)cc1,12%,/,/,/,/,4%
CCC(C(=O)Nc1ccc(C(C)=O)cc1)n1cnc2nc3c(cc2c1=O)CCCC3 (stereo not drawn),-23%,/,/,/,/,?
Cc1ccc(/C=C/C(=O)Nc2ccc(N(C)C)cc2)o1,21µM*,-29,?,-6%,-1%,?
CC1CCN(c2oc(/C=C/c3ccc(F)cc3)nc2C#N)CC1,?,/,/,/,/,15µM*
CCCCn1c2ccc(F)cc2c2nnc(NN)nc21,18µM*,77,?,-18%,-1%,?
COCc1nnc(NC(=O)c2c(-c3c(Cl)cccc3Cl)noc2C)s1,13µM*,20,-11%,21µM*,?,?
CC(C)c1cc(C(=O)N2CCCC(C(=O)c3ccc4ccccc4c3)C2)on1 (stereo not drawn),?,-89*,-11%,-15%,-19%,26µM*
O=C(CN1C(=O)NC(c2ccc(F)cc2)C1=O)NC1CCCCC1 (stereo not drawn),2%,15,13%,2%,7%,-5%
COCCc1ncc(CN2CCCC(C(=O)Nc3cccc(-c4cccc(C)c4)c3)C2)cn1 (stereo not drawn),?,?,?,?,?,23µM*
CN(c1ccccc1)S(=O)(=O)c1ccc(C(=O)NNC(=O)c2ccccc2)cc1,-14%,12,15%,-1%,2%,-24%
COc1ccc(NC(=O)CSc2nc3c(c(=O)n2C)SCC3)cc1OC,2%,i,6%,12%,5%,-10%
Cc1ccc(C(=O)N(c2ccc(C)cc2)S(=O)(=O)c2ccc(Cl)cc2)cc1,?,/,/,/,/,23µM*
COc1ccc2nc(C)cc(SCC(=O)N/N=C/c3ccc(O)c(O)c3)c2c1,?,?,-1%,-16%,-7%,29µM*
CCOC(=O)c1c[nH]n(-c2ccc(C)cc2)c1=O,-11%,29,?,19%,14%,-13%
CCC(=O)Nc1nc2cc(OC)ccc2s1,?,-6,?,-1%,-3%,18µM*
CN1CCN(c2ccc(S(=O)(=O)N3CCCCC3)cc2NC(=O)COc2cccc(Cl)c2)CC1,?,-52*,?,-2%,-5%,?
SMILES,TDP1 cell CPT,IL-1B inflam inh,ELG1 repair inh,HT1080 IDH1KD tx,HT1080NT lethal,DT40 TDP1 no CPT
Cc1ccc(C2c3c(-c4ccccc4O)n[nH]c3C(=O)N2CCc2ccccc2)cc1 (stereo not drawn),?,/,/,/,/,-106%
Cc1ccccc1OCC(=O)OCC(=O)NC1CCCC1,7%,13,/,8%,9%,-1%
COc1ccc(C2(C)NC(=O)N(CC(=O)Nc3ccc(C)cc3Br)C2=O)cc1OC (stereo not drawn),-2%,-7,-7%,-3%,-3%,-13%
Cc1ccc(Cl)cc1N1CCN(Cc2nnnn2C2CCCCC2)CC1,-21%,-22,-11%,4%,8%,-27%
OC[C@H]1O[C@@H](c2nc(-c3ccccc3Br)no2)[C@H](O)[C@@H](O)[C@H]1O,-10%,20,/,14%,25%,2%
CC(C)c1c(C(=O)N/N=C/c2ccc(OCc3ccc(F)cc3)cc2)nnn1-c1nonc1N,?,23,?,-11%,-1%,?
O=C1c2ccccc2C(=O)N1c1ccc2ncccc2c1,0%,/,/,/,/,-1%
CCc1nn(-c2ccccc2)c2nc(-c3ccccc3OC)c3cc(OC)c(OC)cc3c12,18µM*,/,/,/,/,16µM*
CC(=O)NC(c1ccc(Cl)cc1Cl)c1ccc2cccnc2c1O (stereo not drawn),3.7µM*,154,?,?,?,4.6µM*
C=C1NN(Cc2ccccc2)C(=O)N1c1ccc(OC)cc1,8%,/,/,/,/,-17%
COc1cc2ccccc2cc1C(=O)N1CCN(c2nc3ccc(F)cc3s2)CC1,16µM*,/,/,/,/,15µM*
CCN(CC)c1ccc(/C=N/NC(=O)Cc2nnc(NC(=O)Nc3ccccc3)s2)cc1,?,14,23%,15µM*,21µM*,21µM*
Cc1ccc2nc(N=C(N)N)nc(C)c2c1,?,0,-26%,?,?,23µM*
COc1cccc(CNC(=O)c2c3c(nc4ccccc24)C(=O)N(C2CCCCC2)C3)c1,13µM*,/,/,/,/,21µM*
O=C(NCc1ncc(C(F)(F)F)cc1Cl)Nc1ccccc1,5%,-10,-5%,19%,27%,-9%
COc1cccc2[nH]c3c(=O)n(CCCN4CCOCC4)cnc3c12,-2%,44,?,2%,0%,-3%
O=C(C1CCCCC1)N1CCC2CC1c1cc(-c3ccc4c(c3)OCO4)ccc12 (stereo not drawn),18µM*,35,/,?,?,18µM*
